{"source": "PubChem BioAssay AID734", "about": "(The Scripps Research Institute Molecular Screening Center, 2007)", "note": "Fewer than 10 of roughly 5,100 compounds were called active. A selection follows. Values without a mark were called inactive.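 How the source made its calls: active means inhibition above the mean inhibition over all tested compounds plus 3 SD (cut at about 75% in these data); inactive means the rest.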"}
{"target": "Collagenase 3 (Homo sapiens) (UniProt P45452)", "experiment": "human MMP13 inhibition, fluorescence-interfering compounds – biochemical, possible fluorescent artifacts, delta fluorescence, confirmation (AID 734);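 further: 0% = DMSO only wells and 100% = 8 µM reference MMP13 inhibitor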", "details": "MMP13 fTHP FRET cleavage, delta fluorescence 4 h; active compounds read high;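 each compound tested at 4 µM nominal in triplicate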"}
{"smiles": "CC(=O)Nc1ccc(Nc2ncnc3c2cnn3-c2cccc(C)c2)cc1", "inhibition": "8.03%"}
{"smiles": "CCn1c(=O)c2cc(C(=O)N3CCOCC3)sc2c2ccccc21", "inhibition": "-2.27%"}
{"smiles": "CN(C)c1ccc(C(=O)N2CC(=O)N(CCc3ccccc3)C(=O)C2)cc1", "inhibition": "0.16%"}
{"smiles": "CN(C)c1ccc(-c2nn3c(C4CCCCC4)nnc3s2)cc1", "inhibition": "4.05%"}
{"smiles": "CC(C)(C)c1cc(=O)n2c(C#N)c(C#N)nc2[nH]1", "inhibition": "4.14%"}
{"smiles": "Cn1c(=O)c2c(nc(SCCN3CCOCC3)n2Cc2ccccc2Cl)n(C)c1=O", "inhibition": "4.43%"}
{"smiles": "CCCCNC(=O)CC1Nc2ccccc2NC1=O", "note": "(stereo unspecified)", "inhibition": "4.58%"}
{"smiles": "COc1ccc2[nH]c(=O)c(-c3noc(-c4ccccc4)n3)cc2c1", "inhibition": "3.55%"}
{"smiles": "CC(C)COc1ccc(-c2nnc(-c3ccco3)o2)cc1", "inhibition": "3.48%"}
{"smiles": "CCS(=O)(=O)Nc1cc(-c2nc3cccnc3s2)ccc1C", "inhibition": "-0.51%"}
{"smiles": "CCOc1ccc(-c2cc(C(=O)NCCCN3CCN(CC)CC3)c3ccccc3n2)cc1", "inhibition": "-9.76%"}
{"smiles": "Nc1c(C(=O)NCCN2CCOCC2)c2nc3ccccc3nc2n1-c1ccc2c(c1)OCO2", "inhibition": "4.11%"}
{"smiles": "O=C(C1CCCN(S(=O)(=O)c2cnc[nH]2)C1)N1CCN(Cc2ccccc2)CC1", "note": "(stereo unspecified)", "inhibition": "6.19%"}
{"smiles": "CCCC(=O)N1CCN(c2nc(CC(C)C)c3c(c2C#N)CCC3)CC1", "inhibition": "0.13%"}
{"smiles": "O=C(c1ccc(Br)o1)N1CCN(Cc2ccc3c(c2)OCO3)CC1", "inhibition": "3.6%"}
{"smiles": "COc1ccccc1C(=O)Nc1ccc(S(=O)(=O)N2CCOCC2)cc1", "inhibition": "-0.87%"}
{"smiles": "CC(C)OCCCn1c(-c2ccco2)nc2nc3ccccc3nc21", "inhibition": "-87.8%"}
{"smiles": "CCN1c2ccccc2-c2nc3ccccc3n2C1c1ccncc1", "note": "(stereo unspecified)", "inhibition": "2.69%"}
{"smiles": "COc1cccc2sc(Nc3nnc(-c4cccs4)o3)nc12", "inhibition": "-71.9%"}
{"smiles": "CCOC(=O)c1[nH]c2ccc(OCC)cc2c1NC(=O)CN1CCN(c2ccccn2)CC1", "inhibition": "-14.1%"}
{"smiles": "Cc1onc(-c2ccccc2)c1C(=O)Nc1ccc2c(C)cc(=O)oc2c1", "inhibition": "2.15%"}
{"smiles": "O=C(O)c1ccc(CSc2nnc(-c3ccncc3)n2CC2CCCO2)cc1", "note": "(stereo unspecified)", "inhibition": "5.15%"}
{"smiles": "CC(C)c1nc(N2CCOCC2)c(C#N)c2c1CCC2", "inhibition": "-3.95%"}
{"smiles": "Cc1ccc(-n2c(-c3ccncc3)nnc2-c2ccco2)cc1", "inhibition": "2.09%"}
{"smiles": "Cc1oc(C(C)(C)C)cc1C(=O)Nc1ccc(C(=O)O)cc1", "inhibition": "4.23%"}
{"smiles": "CCCOc1ccccc1-c1nc2c([nH]1)c(=O)[nH]c(=O)n2C", "inhibition": "-0.35%"}
{"smiles": "CC1=CC2=NC(=O)CC(C)(C(=O)N(CC(=O)NC(C)(C)C)C3CCCC3)N2C=C1", "note": "(stereo unspecified)", "inhibition": "2.69%"}
{"smiles": "COC(=O)c1[nH]c2cccc(OC)c2c1NC(=O)CCN1CC(C)CC(C)C1", "note": "(stereo unspecified)", "inhibition": "-1.84%"}
{"smiles": "COc1ccc(-c2nnc(Nc3nc4c(OC)cccc4s3)o2)c(OC)c1", "inhibition": "34.9%"}
{"smiles": "CCOc1ccc(C2CC(c3cccc(Cl)c3)n3nc(N)nc3N2)cc1", "note": "(stereo unspecified)", "inhibition": "4.79%"}
{"smiles": "CCOC(=O)N1CCC(N2C(=O)c3ccccc3C2Nc2cc(C(=O)OC)cc(C(=O)OC)c2)CC1", "note": "(stereo unspecified)", "inhibition": "3.52%"}
{"smiles": "Cc1cc(N2CCOCC2)nc2ccc(NC(=O)CCC(=O)N3CCCC(C)C3)cc12", "note": "(stereo unspecified)", "inhibition": "2.6%"}
{"smiles": "COc1ccc(-c2cn3c(C)c(C(=O)Nc4cc(NC(C)=O)ccc4OC)sc3n2)cc1", "inhibition": "14.3%"}
{"smiles": "Cc1cc(-c2ccccc2)nn1-c1nc2c(c(=O)[nH]c(=O)n2C)n1C", "inhibition": "6.56%"}
{"smiles": "C=C(Cl)COc1ccc2c(CC)cc(=O)oc2c1", "inhibition": "6.13%"}
{"smiles": "COc1cccc(NC(=O)CSc2nnc(Cc3cccn3C)n2-c2ccc(F)cc2)c1", "inhibition": "1.13%"}
{"smiles": "CCN(CC)C(=O)Sc1cccc2cccnc12", "inhibition": "7.36%"}
{"smiles": "CC(Oc1ccc2oc(-c3ccccc3)c(C(=O)O)c2c1)C(=O)O", "note": "(stereo unspecified)", "inhibition": "-5.25%"}
{"smiles": "CN1C(=O)Cc2cc(S(=O)(=O)N3CCOCC3)ccc21", "inhibition": "2.06%"}
{"smiles": "c1ccc(-c2noc(-c3cccc4ccccc34)n2)nc1", "inhibition": "6.64%"}
{"smiles": "COc1ccc(C2C(C(=O)N3CCN(c4ccccn4)CC3)CC(=O)N2c2ccc(OC)cc2)cc1", "note": "(stereo unspecified)", "inhibition": "1.09%"}
{"smiles": "COc1ccc2[nH]c(=O)c(CN(CCCN(C)C)C(=O)Nc3ccccc3)cc2c1", "inhibition": "0.48%"}
{"smiles": "CCOC(=O)N1CCN(C(=O)c2cnn3c(C)c(Cc4ccc(C)cc4)c(C)nc23)CC1", "inhibition": "-3.34%"}
{"smiles": "COc1ccc(CCNc2oc(-c3ccc(OC)c(OC)c3)nc2C#N)cc1", "inhibition": "1.68%"}
{"smiles": "O=C(CSc1ccc2nnc(-c3cccc(F)c3)n2n1)NCC1CCCO1", "note": "(stereo unspecified)", "inhibition": "0.9%"}
{"smiles": "Cc1onc(-c2ccccc2)c1C(=O)Nc1nnc(-c2ccncc2)s1", "inhibition": "-3.75%"}
{"smiles": "CC1CCCN(C/C(O)=C(\\C#N)c2nc3ccccc3[nH]2)C1", "note": "(stereo unspecified)", "inhibition": "4.57%"}
{"smiles": "COc1ccccc1-c1nnc(Nc2nc3c(OC)cccc3s2)o1", "inhibition": "2.8%"}
{"smiles": "CCCCN(CC)CCNC(=O)c1cc2c(=O)n(C)c3ccccc3c2n1C", "inhibition": "9.76%"}
{"smiles": "O=c1cc(CN2CCN(c3ccccc3)CC2)c2cc(O)c(-c3ccccc3)cc2o1", "inhibition": "8.57%"}
{"smiles": "OCc1ccccc1OCCOc1ccc(Cl)c2cccnc12", "inhibition": "6.18%"}
{"smiles": "O=c1[nH]c(=O)n(Cc2ccccc2)c2nc(-c3ccco3)cc(C(F)(F)F)c12", "inhibition": "-103%"}
{"smiles": "O=S(=O)(c1cccc(-c2cn3cc(Cl)ccc3n2)c1)N1CCOCC1", "inhibition": "4.43%"}
{"smiles": "CCOC(=O)c1cnc2cc(Cl)c(OC)cc2c1NCC1CCCO1", "note": "(stereo unspecified)", "inhibition": "3.77%"}
{"smiles": "O=C(Nc1ccc(-c2nc3cccnc3s2)cc1)c1ccco1", "inhibition": "4.83%"}
{"smiles": "CC(O)Cn1ccccc1=N", "note": "(stereo unspecified)", "inhibition": "4.32%"}
{"smiles": "COc1ccc(-c2cc(C(F)(F)F)nc(SCC(=O)Nc3cc(C)on3)n2)cc1OC", "inhibition": "11.1%"}
{"smiles": "Cc1cc(C)n(-c2nc(-c3cccc(Cl)c3)cs2)n1", "inhibition": "8.4%"}
{"smiles": "CC(C)CCNC(=O)C(c1ccco1)N(Cc1ccccc1)C(=O)c1snc(C(N)=O)c1N", "note": "(stereo unspecified)", "inhibition": "2.54%"}
{"smiles": "COc1cc(OC)cc(-c2nnc(Nc3nc4c(F)cccc4s3)o2)c1", "inhibition": "95.7% (active)"}
{"smiles": "CCOC(=O)CSc1nc2cc3c(cc2cc1C#N)OCO3", "inhibition": "5.66%"}
{"smiles": "N#Cc1nc(-c2cccs2)oc1N1CCN(c2ccccc2)CC1", "inhibition": "8.02%"}
{"smiles": "Cc1nc2c(C(=O)O)cnn2c(C)c1Cc1ccccc1F", "inhibition": "5.94%"}
{"smiles": "COC(=O)c1[nH]c2ccc(C)cc2c1NC(=O)CN1CCN(Cc2ccccc2)CC1", "inhibition": "5.26%"}
{"smiles": "COc1cccc2sc(Nc3nnc(-c4ccccc4Cl)o3)nc12", "inhibition": "3.62%"}
{"smiles": "O=S(=O)(Nc1ccc(-c2nc3cccnc3s2)cc1)c1cccs1", "inhibition": "198% (active)"}
{"smiles": "COc1ccc(O)c(C(=O)c2cc(C#N)c(=O)n(-c3c(C)n(C)n(-c4ccccc4)c3=O)c2)c1", "inhibition": "6.02%"}
{"smiles": "COc1ccc2oc(-c3ccccc3)c(C(=O)N3CCOCC3)c2c1", "inhibition": "3.94%"}
{"smiles": "COC(=O)c1nn(-c2ccc(-c3ccccc3)cc2)cc1O", "inhibition": "-1.13%"}
{"smiles": "Cc1cccc2cc(C#N)c(NCCNS(=O)(=O)c3ccc4c(c3)OCCO4)nc12", "inhibition": "3.35%"}
{"smiles": "CCOc1ccc2[nH]c(=O)c(C(c3nnnn3Cc3ccco3)N3CCC(C)CC3)cc2c1", "note": "(stereo unspecified)", "inhibition": "8.93%"}
{"smiles": "O=S(=O)(c1ccccc1C(F)(F)F)N1CCOCC1", "inhibition": "6.08%"}
{"smiles": "Cc1ccc(S(=O)(=O)N2CCCC2C(=O)Oc2ccccc2)cc1", "note": "(stereo unspecified)", "inhibition": "5.98%"}
{"smiles": "CN1CC=C2C(C#N)=C(N)C(C#N)(C#N)C(CCc3ccccc3)C2C1", "note": "(stereo unspecified)", "inhibition": "5.88%"}
{"smiles": "Fc1cccc2sc(Nc3nnc(-c4ccccc4)o3)nc12", "inhibition": "74.7% (active)"}
{"smiles": "N#CCSc1nc2[nH]ncc2c(=O)n1-c1ccccc1Br", "inhibition": "5.49%"}
{"smiles": "Cc1oc2c(CN3CCOCC3)c(O)ccc2c(=O)c1-c1ccc(Br)cc1", "inhibition": "6.41%"}
{"smiles": "CCOC(=O)N1CCC(NC(=O)c2cc3c(-c4cccc(OC)c4)nn(C)c3s2)CC1", "inhibition": "1.92%"}
{"smiles": "c1ccc(-n2nnnc2SCc2cn3cccnc3n2)cc1", "inhibition": "9.28%"}
{"smiles": "COc1cc2cc(CN(CCN3CCCC3)C(=O)Nc3ccc(F)cc3)c(=O)[nH]c2cc1OC", "inhibition": "1.27%"}
{"smiles": "O=c1[nH]c2cc3c(cc2cc1C(c1nnnn1C1CCCC1)N1CCSCC1)OCCO3", "note": "(stereo unspecified)", "inhibition": "1.34%"}
{"smiles": "COC(=O)c1ccc(Sc2ccc(C)cc2)c(N)c1", "inhibition": "-1.3%"}
{"smiles": "Cc1cccn2c(=O)c3cc(C(=O)N4CCN(C(=O)c5ccco5)CC4)n(C)c3nc12", "inhibition": "0.62%"}
{"smiles": "O=C(CCSc1nnc2ccccn12)Nc1ccc(F)cc1", "inhibition": "3%"}
{"smiles": "COC(=O)c1c(-n2cnnn2)sc(C)c1C", "inhibition": "2.3%"}
{"smiles": "COCCn1c(SCc2csc(-c3ccccc3)n2)nc2ccccc21", "inhibition": "3.46%"}
{"smiles": "CCCc1cc(=O)oc2cc(C)c3c(C)coc3c12", "inhibition": "-8.56%"}
{"smiles": "Cc1ccc(-n2ncc3c(=O)n(CC(=O)NCc4ccco4)cnc32)cc1C", "inhibition": "5.2%"}
{"smiles": "COc1ccc2cc3cc(C(=O)NCCN4CCc5ccccc5C4)oc3nc2c1", "inhibition": "-102%"}
{"smiles": "Oc1ccc(N=Cc2ccc(-c3cccs3)s2)cc1", "inhibition": "90.8% (active)"}
{"smiles": "O=C1CCCN1CCCNc1ncnc2c1cnn2-c1ccc(Cl)cc1", "inhibition": "3.23%"}
{"smiles": "CC(=O)Nc1nonc1-c1nc2ccccc2n1Cc1nnc(C)o1", "inhibition": "4.74%"}
{"smiles": "CCCSc1n[nH]c(NC(C)=O)n1", "inhibition": "3.35%"}
{"smiles": "CCCC(c1nnnn1C1CCCC1)N1CCN(C(=O)c2ccco2)CC1", "note": "(stereo unspecified)", "inhibition": "6.95%"}
{"smiles": "CCOC(=O)c1[nH]c2ccc(OCC)cc2c1NC(=O)CN1CCN(c2ccccc2)CC1", "inhibition": "1.46%"}
{"smiles": "COC(=O)C1=CNC=C(C(=O)OC)C1c1cccc(OC)c1", "inhibition": "27.7%"}
